The list is not random: actives were taken first. Their share in the collection is about 7.5%.
Luc counter: blocks Kinase-Glo luciferase, a counter-screen artifact; Kinase-Glo luciferase, ATP luminescence, 8 min; Potency, µM (doses to about 38.3 µM), usual class: inhibitors; 200,000 tested, 0.28% active; note: nearly all actives have a fitted effect of over 60% in size
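Inhibition of Kinase-Glo luciferase light generation was assessed at 10 uM ATP in pH 7.2 imidazole buffer, with luminescence measured after eight minutes at ambient temperature.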
FLuc counter: counter-screen for miR-21 project: firefly luciferase inhibitors or activators. purified FLuc, Km substrates, luminescence inhibition. Potency, µM (titrated, usually from 57.5 µM), hits mostly inhibitors. 360,000 tested, 6.9% active; note: nearly all actives have a fitted effect of over 55% in size
Target sequence (P08659 whole entry, looked up): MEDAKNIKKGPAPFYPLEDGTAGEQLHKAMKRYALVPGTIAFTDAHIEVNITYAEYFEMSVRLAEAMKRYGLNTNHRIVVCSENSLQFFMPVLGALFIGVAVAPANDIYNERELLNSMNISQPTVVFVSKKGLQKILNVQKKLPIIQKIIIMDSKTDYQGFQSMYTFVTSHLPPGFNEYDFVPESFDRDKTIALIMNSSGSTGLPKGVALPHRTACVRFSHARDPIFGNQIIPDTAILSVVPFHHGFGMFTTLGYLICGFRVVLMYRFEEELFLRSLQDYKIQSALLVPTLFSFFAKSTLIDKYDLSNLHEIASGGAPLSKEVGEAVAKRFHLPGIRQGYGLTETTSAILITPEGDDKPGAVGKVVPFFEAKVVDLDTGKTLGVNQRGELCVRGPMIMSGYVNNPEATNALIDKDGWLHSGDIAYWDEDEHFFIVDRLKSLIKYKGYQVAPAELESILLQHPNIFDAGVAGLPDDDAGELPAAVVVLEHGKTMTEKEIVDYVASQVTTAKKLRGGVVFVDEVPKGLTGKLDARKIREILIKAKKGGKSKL
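Purified P. pyralis luciferase, 10 nM final, with Km-level 10 uM D-luciferin and 10 uM ATP in 50 mM Tris acetate pH 7.5, 10 mM Mg acetate, 0.01% Tween-20, 0.05% BSA; 6-point qHTS titration about 60 µM downward; luminescence read.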
NPC1 prom act: activates the NPC1 promoter; Huh7 NPC1 promoter luciferase reporter, 24 h; Potency, µM (top dose mostly 9.22 µM), hits mostly activators; 320,000 tested, 2.4% active; AID 485313; note: nearly all actives have a fitted effect of over 60% in size
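Huh7 reporter cells (NPC1 promoter driving luciferase) are dosed with compound for 24 h at 37 °C, 5% CO2; luciferase detection reagent is then added and luminescence measured after 10 min at ambient temperature.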
SMN2 splice enh: enhancers of SMN2 splice variant expression. HEK293 SMN2-luciferase splicing reporter, luminescence, 30-36 h. Potency, µM (series often up to 46.1 µM), most hits filed as activators. 210,000 tested, 2.8% active. AID 1458; note: nearly all actives have a fitted effect of over 55% in size
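qHTS luciferase splicing reporter: luminescence rises when SMN2 exon 7 is included in transfected HEK293 cells. Compound exposure lasted 30-36 h at 37C, with 4.5 mM final sodium butyrate as control, followed by a ONE-Glo read.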
ELG1 genotox: induces genotoxicity in HEK293T cells with luciferase-tagged ELG1. HEK293T ELG1-luciferase reporter, luminescence, 16 h. Potency, µM (titrated, usually from 46 µM), most hits filed as activators. 330,000 tested, 1.3% active; note: nearly all actives have a fitted effect of over 60% in size
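DMSO vehicle served as control against compound-treated ELG1-luciferase HEK293T cells; exposure lasted 16 hr at 37 °C and 5% CO2, followed by ONE-Glo luminescence detection after 30 min.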
Rab9 promoter act: activators of Rab9 promoter; AID 485297; 320,000 tested, 2.8% active; Huh7 Rab9 promoter-luciferase reporter, luminescence, 24 h; Potency, µM (series often up to 9.22 µM), usual class: activators; note: nearly all actives have a fitted effect of over 60% in size
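Measured in stably transfected Huh7 cells bearing a Rab9 promoter–luciferase construct: 24 h compound treatment at 37 °C, followed by luminescence detection.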
Hits are given with their value. Calls come from the whole dose curve; as a rule, active = well fitted curve in the direction sought with a large enough effect; inconclusive = small, poorly fitted or top-dose-only effect, or another doubt; inactive = no such curve, though single readings can be large; an effect the other way counts as inactive or inconclusive.

Results for CC(/C=N/NC(=O)c1cccs1)=C\c1ccco1 ?
Luc counter: inactive; FLuc counter: 6.01µM; NPC1 prom act: 3.16µM; SMN2 splice enh: 11.2µM; ELG1 genotox: 9.2µM; Rab9 promoter act: 1.41µM

How did Cn1c(-c2ccsc2)c(-c2cccs2)c2cc(Br)ccc21 do in these assays?
FLuc counter: inactive; NPC1 prom act: inactive; ELG1 genotox: inactive; Rab9 promoter act: inactive

How did Cc1ccccc1S(=O)(=O)Oc1ccc2ccc(O)cc2c1 do in these assays?
FLuc counter: 17µM; NPC1 prom act: inactive; ELG1 genotox: inactive; Rab9 promoter act: inactive

What do the screens show for `NC(=O)CSc1ncc2c(n1)-c1ccccc1N(Cc1ccc(F)cc1)S2(=O)=O`?
FLuc counter: inactive

What do the screens show for `Cc1cc(NC(=O)C2CCCN(S(=O)(=O)c3cccc4nonc34)C2)ccc1Br` (stereo not drawn)?
FLuc counter: inactive; SMN2 splice enh: inactive

How did CCC(=O)N(CC)C1=C(O)c2ccccc2C(=O)C1=O do in these assays?
Luc counter: inactive; FLuc counter: inconclusive; NPC1 prom act: inactive; SMN2 splice enh: inactive; ELG1 genotox: inactive; Rab9 promoter act: inactive

How did CCN(c1ccccc1)S(=O)(=O)c1nnc(NC(=O)c2cccs2)s1 do in these assays?
FLuc counter: 0.34µM

Results for CCc1nnc(NC(=O)c2ccc(Cl)nc2)s1 ?
Luc counter: inactive; FLuc counter: 13.5µM; NPC1 prom act: inactive; SMN2 splice enh: inactive; ELG1 genotox: inconclusive; Rab9 promoter act: inconclusive

How did COc1ccc(C(=O)O/N=C(\N)c2ccccc2Cl)cc1OC do in these assays?
FLuc counter: inconclusive; NPC1 prom act: inactive; ELG1 genotox: inconclusive; Rab9 promoter act: inactive

What do the screens show for `Cc1ccc(/C=C2/NC(=O)N(Cc3ccccc3)C2=O)o1`?
Luc counter: inactive; FLuc counter: inactive; NPC1 prom act: inactive; SMN2 splice enh: inactive; ELG1 genotox: inactive; Rab9 promoter act: inactive

What do the screens show for `COc1ccc(-c2nc(C#N)c(NCCCn3ccnc3)o2)cc1OC`?
Luc counter: inactive; FLuc counter: 15.1µM; NPC1 prom act: inactive; SMN2 splice enh: 6.31µM; ELG1 genotox: inconclusive; Rab9 promoter act: inactive

How did C(=N\Nc1ccccn1)/c1ccc(N2CCOCC2)cc1 do in these assays?
Luc counter: inactive; FLuc counter: 6.01µM; NPC1 prom act: 3.16µM; SMN2 splice enh: 12.6µM; ELG1 genotox: inconclusive; Rab9 promoter act: 2.82µM

Results for CCCCC(Sc1nc(N)c(NC(=O)c2ccco2)c(=O)[nH]1)C(=O)O (stereo not drawn) ?
FLuc counter: inactive; NPC1 prom act: inactive; ELG1 genotox: inactive; Rab9 promoter act: inactive

Results for CCn1c(CN2CCOCC2)nnc1SCC(=O)Nc1cccc(C)c1 ?
FLuc counter: inactive; NPC1 prom act: inactive; ELG1 genotox: inactive; Rab9 promoter act: inactive

Results for O=[N+]([O-])c1ccc(Cl)c(S(=O)(=O)Nc2ccc(-c3ccc(N4CCCC4)nn3)cc2)c1 ?
FLuc counter: 21.3µM; NPC1 prom act: inactive; ELG1 genotox: inactive; Rab9 promoter act: inactive

What do the screens show for `COc1cccc(/C=N/NC(=O)CCCc2ccc(OC)c(C)c2)c1`?
Luc counter: inactive; FLuc counter: 19µM; NPC1 prom act: inactive; SMN2 splice enh: inactive; ELG1 genotox: inactive; Rab9 promoter act: inactive

What do the screens show for `O=C(COC(=O)C1CCC1)NCCc1ccc(Cl)cc1Cl`?
FLuc counter: inactive; NPC1 prom act: inactive; ELG1 genotox: inactive; Rab9 promoter act: inactive

How did CN(C)c1oc(-c2cccs2)nc1C#N do in these assays?
Luc counter: inactive; FLuc counter: inactive; NPC1 prom act: inactive; SMN2 splice enh: inactive; ELG1 genotox: inactive; Rab9 promoter act: inactive

Results for O=C(Nc1ccc2c(c1)COC2=O)c1ccc(Cl)c(Cl)c1 ?
FLuc counter: inconclusive; NPC1 prom act: inconclusive; ELG1 genotox: inconclusive; Rab9 promoter act: inactive

How did Cc1ccc(C(=O)COC(=O)c2cc(Cl)nc3ccccc23)cc1 do in these assays?
Luc counter: inactive; FLuc counter: 10.7µM; NPC1 prom act: inactive; SMN2 splice enh: inactive; ELG1 genotox: inactive; Rab9 promoter act: inactive
